# Assay results published in PMC7862700, “An all-to-all approach to the identification of sequence-specific readers for epigenetic DNA modifications on cytosine”.
# What was measured:
# Assay in all cases: DAPPL (digital affinity profiling via proximity ligation, sequencing); 10 mM Tris-HCl pH 7.5, 50 mM NaCl, 1 mM DTT, 4% glycerol, room temperature, 30 min; GST-TFs on glutathione beads, 16-mer random dsDNA library, 0.1% formaldehyde crosslink after washing; high values mean tight binding
# Conditions in all cases: protein: recombinant; tags: N-terminal GST; dsDNA, one strand shown
# FLI1 = biological target: T1, FLI1 (Homo sapiens, UniProt Q01543 1-452)
# T1 sequence: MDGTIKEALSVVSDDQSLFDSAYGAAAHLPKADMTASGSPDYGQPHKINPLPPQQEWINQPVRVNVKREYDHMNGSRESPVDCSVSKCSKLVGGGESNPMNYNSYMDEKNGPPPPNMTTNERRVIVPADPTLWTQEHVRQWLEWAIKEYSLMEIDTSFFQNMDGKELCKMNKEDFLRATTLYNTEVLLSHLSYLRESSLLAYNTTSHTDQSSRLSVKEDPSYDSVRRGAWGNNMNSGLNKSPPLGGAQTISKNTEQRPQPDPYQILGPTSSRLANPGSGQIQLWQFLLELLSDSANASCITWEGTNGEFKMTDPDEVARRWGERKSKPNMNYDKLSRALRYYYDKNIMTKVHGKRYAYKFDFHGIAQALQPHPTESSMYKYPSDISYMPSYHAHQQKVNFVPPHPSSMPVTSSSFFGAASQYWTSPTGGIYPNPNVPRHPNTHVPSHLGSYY
# In short: (§1)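 Binding signal is defined as a hexamer's read frequency for one factor over its frequency for the tag-only sample. To obtain reads, GST-fused human transcription factors were expressed in yeast, captured on glutathione beads, barcoded with DNA and pooled with that sample. Pools met 200 nmole of a 16-mer random double-stranded DNA library in Tris/NaCl/DTT/glycerol buffer for 30 min at room temperature before washing, 0.1% formaldehyde crosslinking, proximity ligation (BsaI/T4 ligase, 1 h, 37 °C), PCR and Illumina NextSeq500 sequencing.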
# ELK1 = biological target: T2, ELK1 (Homo sapiens, UniProt P19419 1-428)
# T2 sequence: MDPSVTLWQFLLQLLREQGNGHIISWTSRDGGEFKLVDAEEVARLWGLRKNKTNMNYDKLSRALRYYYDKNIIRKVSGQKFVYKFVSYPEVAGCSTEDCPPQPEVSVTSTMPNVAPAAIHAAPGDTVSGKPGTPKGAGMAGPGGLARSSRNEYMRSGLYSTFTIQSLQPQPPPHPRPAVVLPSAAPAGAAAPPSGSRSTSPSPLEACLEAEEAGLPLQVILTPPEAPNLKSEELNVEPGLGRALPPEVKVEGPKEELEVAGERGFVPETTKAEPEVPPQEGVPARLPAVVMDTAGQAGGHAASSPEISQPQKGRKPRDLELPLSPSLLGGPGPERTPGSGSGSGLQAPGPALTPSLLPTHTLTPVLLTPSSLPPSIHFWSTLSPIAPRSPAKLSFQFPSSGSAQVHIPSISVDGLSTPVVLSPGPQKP
# In short: as §1
# GABPA = biological target: T3, GABPA (Homo sapiens, UniProt Q06546 1-454)
# T3 sequence: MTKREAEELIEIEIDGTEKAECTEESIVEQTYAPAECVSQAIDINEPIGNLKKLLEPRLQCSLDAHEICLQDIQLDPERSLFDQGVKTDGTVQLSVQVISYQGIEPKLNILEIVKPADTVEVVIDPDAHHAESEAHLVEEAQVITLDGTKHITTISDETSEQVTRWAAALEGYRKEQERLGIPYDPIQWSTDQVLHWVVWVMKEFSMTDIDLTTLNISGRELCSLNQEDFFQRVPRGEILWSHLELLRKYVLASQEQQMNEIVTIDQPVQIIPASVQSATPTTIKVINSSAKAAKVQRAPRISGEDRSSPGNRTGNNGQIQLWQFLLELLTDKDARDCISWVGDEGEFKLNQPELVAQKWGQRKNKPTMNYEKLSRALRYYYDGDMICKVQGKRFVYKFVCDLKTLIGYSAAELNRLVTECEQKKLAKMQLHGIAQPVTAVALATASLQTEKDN
# In short: as §1
# ERG = biological target: T4, ERG (Homo sapiens, UniProt P11308 1-479)
# T4 sequence: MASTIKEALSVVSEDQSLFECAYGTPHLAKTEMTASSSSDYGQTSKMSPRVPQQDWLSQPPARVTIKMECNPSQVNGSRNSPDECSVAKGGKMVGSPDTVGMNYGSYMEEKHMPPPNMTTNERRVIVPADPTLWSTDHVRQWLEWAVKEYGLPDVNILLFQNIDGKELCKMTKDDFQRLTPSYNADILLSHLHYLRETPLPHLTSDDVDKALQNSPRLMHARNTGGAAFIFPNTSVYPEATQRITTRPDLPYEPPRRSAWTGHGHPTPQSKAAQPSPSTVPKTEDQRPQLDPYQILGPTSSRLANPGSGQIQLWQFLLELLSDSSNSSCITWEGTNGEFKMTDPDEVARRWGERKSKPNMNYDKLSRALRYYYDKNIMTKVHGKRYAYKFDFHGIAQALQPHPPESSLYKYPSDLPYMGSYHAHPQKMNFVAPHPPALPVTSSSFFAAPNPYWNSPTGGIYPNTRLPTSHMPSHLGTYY
# In short: as §1
# ELF1 = ELF1 (Homo sapiens, UniProt P32519 1-619)
# Sequence of ELF1 (P32519 whole entry): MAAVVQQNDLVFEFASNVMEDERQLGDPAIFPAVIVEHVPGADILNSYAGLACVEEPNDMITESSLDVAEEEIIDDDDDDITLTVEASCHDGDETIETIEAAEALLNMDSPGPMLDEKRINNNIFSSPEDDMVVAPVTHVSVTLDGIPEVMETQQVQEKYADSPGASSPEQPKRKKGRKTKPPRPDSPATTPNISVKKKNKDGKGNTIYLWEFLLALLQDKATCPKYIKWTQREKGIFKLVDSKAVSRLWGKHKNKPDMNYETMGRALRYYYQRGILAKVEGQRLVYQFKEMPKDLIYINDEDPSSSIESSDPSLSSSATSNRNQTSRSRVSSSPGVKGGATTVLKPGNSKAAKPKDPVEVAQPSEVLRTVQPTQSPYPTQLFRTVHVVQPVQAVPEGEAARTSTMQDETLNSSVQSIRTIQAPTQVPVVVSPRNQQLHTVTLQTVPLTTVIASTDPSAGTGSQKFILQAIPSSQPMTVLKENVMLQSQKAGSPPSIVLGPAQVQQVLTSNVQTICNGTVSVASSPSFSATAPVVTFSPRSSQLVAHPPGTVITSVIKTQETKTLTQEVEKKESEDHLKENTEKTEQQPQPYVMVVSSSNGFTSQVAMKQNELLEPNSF
# In short: as §1
# EHF = biological target: T5, EHF (Homo sapiens, UniProt Q9NZC4 1-300)
# T5 sequence: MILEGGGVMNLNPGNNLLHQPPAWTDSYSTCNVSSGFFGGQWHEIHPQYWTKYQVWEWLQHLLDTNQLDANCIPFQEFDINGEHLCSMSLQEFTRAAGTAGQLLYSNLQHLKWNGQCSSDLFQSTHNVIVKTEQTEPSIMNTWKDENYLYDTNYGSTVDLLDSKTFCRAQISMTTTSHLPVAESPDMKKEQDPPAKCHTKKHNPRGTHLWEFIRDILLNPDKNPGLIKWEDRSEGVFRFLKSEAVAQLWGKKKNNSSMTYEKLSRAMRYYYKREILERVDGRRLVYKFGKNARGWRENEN
# In short: as §1
# SPI1 = SPI1 (Homo sapiens, UniProt P17947 1-270)
# In short: as §1
# SPIB = SPIB (Homo sapiens, UniProt Q01892 1-262)
# Sequence of SPIB (Q01892 whole entry): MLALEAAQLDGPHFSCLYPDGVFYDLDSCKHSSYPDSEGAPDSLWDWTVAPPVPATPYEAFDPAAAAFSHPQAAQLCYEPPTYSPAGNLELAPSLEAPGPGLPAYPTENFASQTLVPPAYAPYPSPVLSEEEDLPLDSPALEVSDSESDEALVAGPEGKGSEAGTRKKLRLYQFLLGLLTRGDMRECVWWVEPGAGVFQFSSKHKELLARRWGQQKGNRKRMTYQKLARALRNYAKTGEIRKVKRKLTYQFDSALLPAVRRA
# In short: as §1
# ELK3 = biological target: T6, ELK3 (Homo sapiens, UniProt P41970 1-407)
# T6 sequence: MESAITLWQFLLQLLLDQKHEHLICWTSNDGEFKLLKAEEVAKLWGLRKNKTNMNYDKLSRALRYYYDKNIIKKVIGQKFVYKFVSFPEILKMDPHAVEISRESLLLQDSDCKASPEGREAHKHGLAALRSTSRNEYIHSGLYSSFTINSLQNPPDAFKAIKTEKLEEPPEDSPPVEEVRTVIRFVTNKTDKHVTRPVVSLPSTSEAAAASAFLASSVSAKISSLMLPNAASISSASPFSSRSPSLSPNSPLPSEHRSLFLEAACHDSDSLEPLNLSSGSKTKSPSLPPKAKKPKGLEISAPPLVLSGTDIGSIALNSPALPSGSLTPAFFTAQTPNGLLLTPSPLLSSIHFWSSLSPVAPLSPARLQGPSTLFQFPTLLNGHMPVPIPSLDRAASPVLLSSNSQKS
# In short: as §1
sequence,measurement,setting,value
TCCCCT,binding signal,FLI1,"1.59 fold enrichment (6-mer frequency, TF over GST control)"
same,binding signal,ELK1,"1.66 fold enrichment (6-mer frequency, TF over GST control)"
same,binding signal,GABPA,"1.61 fold enrichment (6-mer frequency, TF over GST control)"
same,binding signal,ERG,"1.72 fold enrichment (6-mer frequency, TF over GST control)"
same,binding signal,ELF1,"1.74 fold enrichment (6-mer frequency, TF over GST control)"
same,binding signal,EHF,"1.67 fold enrichment (6-mer frequency, TF over GST control)"
same,binding signal,SPI1,"2.29 fold enrichment (6-mer frequency, TF over GST control)"
same,binding signal,SPIB,"1.8 fold enrichment (6-mer frequency, TF over GST control)"
same,binding signal,ELK3,"1.86 fold enrichment (6-mer frequency, TF over GST control)"
